# Compound activity deposited in PubChem by National Center for Advancing Translational Sciences (NCATS).
# This is a sample that favours compounds with a hit; in the whole collection about 12% have one here.
# BAZ2B block = blocks human BAZ2B | AlphaScreen BAZ2B-H3K14Ac peptide displacement | Potency, µM (series often up to 114 µM), usual class: inhibitors | 360,000 compounds, 4.4% hits | AID 504333; further: nearly all actives have a fitted effect of over 60% in size
#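 AlphaScreen displacement of biotin-H3(5-23)K14Ac peptide (50 nM final) from BAZ2B (50 nM final) in PBS pH 7.4, 0.01% Tween-20; complex preformed 30 min RT, then compounds (top 110 uM) 30 min RT, beads 20 min dark.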
# G9a block = inhibitors of human histone lysine methyltransferase G9a; AID 504332; 350,000 compounds, 8.8% hits; G9a H3K9 monomethylation, AlphaScreen, 2 h; Potency, µM (titrated, usually from 102 µM), actives largely listed as inhibitors; Q96KQ7; further: nearly all actives have a fitted effect of over 75% in size
#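 AlphaScreen read-out: biotin-H3K9 peptide (500 nM) methylation by 20 nM enzyme with 20 uM SAM, 2 h at room temperature after 15 min compound preincubation; anti-monomethyl H3K9 antibody plus donor/acceptor beads, 10 min dark.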
# PLK1 PBD block = inhibitors of human PLK1 polo-box domain binding; P53350; Plk1 PBD binding of FITC phosphopeptide, fluorescence polarization; Potency, µM, hits mostly inhibitors; 360,000 compounds, 2.8% hits; AID 720504; further: series mostly up to about 57 µM; nearly all actives have a fitted effect of over 65% in size
# Target sequence (P53350 whole entry, looked up, the tested form may be a part): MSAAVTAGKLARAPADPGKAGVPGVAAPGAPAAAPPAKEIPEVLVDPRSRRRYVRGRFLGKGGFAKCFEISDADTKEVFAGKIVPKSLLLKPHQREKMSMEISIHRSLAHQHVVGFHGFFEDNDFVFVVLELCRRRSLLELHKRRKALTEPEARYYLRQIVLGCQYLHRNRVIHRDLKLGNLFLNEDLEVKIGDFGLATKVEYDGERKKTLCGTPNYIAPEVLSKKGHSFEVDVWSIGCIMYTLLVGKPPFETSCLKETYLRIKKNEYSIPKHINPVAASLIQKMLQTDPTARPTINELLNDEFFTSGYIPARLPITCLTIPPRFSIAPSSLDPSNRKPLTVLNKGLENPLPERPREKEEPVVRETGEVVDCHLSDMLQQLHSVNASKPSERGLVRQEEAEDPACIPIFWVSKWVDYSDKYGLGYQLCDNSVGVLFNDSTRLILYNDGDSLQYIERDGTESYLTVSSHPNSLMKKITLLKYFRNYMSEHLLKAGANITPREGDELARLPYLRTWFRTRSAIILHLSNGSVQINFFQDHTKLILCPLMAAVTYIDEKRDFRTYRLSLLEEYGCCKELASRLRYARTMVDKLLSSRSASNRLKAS
# HP1b chromo inh = HP1-beta chromodomain-methylated histone interaction inhibition; P83916; AlphaScreen HP1-beta / biotin-H3K9me3 peptide binding; Potency, µM (highest dose often 114 µM), hits mostly inhibitors; 390,000 compounds, 0.56% hits; AID 540317; further: nearly all actives have a fitted effect of over 70% in size
#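 HP1-beta protein (50 nM final) preincubated 30 min at room temperature with biotinylated H3(1-18)K9me3 peptide (50 nM) in PBS pH 7.4, 0.01% Tween-20, then compound added for 30 min. AlphaScreen streptavidin donor/nickel chelate acceptor beads (10 ug/mL final), 30 min dark, luminescence read.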
# JMJD2A Tudor inh = blocks the human JMJD2A Tudor domain. AID 504339. Potency, µM (series often up to 114 µM), usual class: inhibitors. O75164. AlphaScreen JMJD2A-Tudor / H3K4me3 peptide binding. 390,000 compounds, 4.4% hits; further: nearly all actives have a fitted effect of over 50% in size
# Sfp inh = inhibitors of Bacillus subtilis Sfp phosphopantetheinyl transferase; Biochemical Sfp PPTase activity, qHTS; Q9F4F7; AID 1490; Potency, µM, actives largely listed as inhibitors; 310,000 compounds, 3.5% hits;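 further: the enzyme is Sfp with the accession as filed and its product quenches rhodamine fluorescence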
#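 Buffer: 50 mM Hepes-Na pH 7.6, 10 mM MgCl2, 0.01% Nonidet P-40, 0.01% BSA. Enzyme 15 nM, pre-exposed to compound 15 min; substrates then added and fluorescence change tracked over 30 min.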
# Hits are given with their value; n = inactive; u = inconclusive; x = not tested or not shown; ! = not confirmed by another sample; [ ] = dose if it differs, or a comment. The call rests on the fitted dose curve; in most records, active means well fitted curve in the direction sought with a large enough effect; inconclusive means small, poorly fitted or top-dose-only effect, or another doubt; inactive means no such curve, though single readings can be large; an effect the other way counts as inactive or inconclusive.
SMILES,BAZ2B block,G9a block,PLK1 PBD block,HP1b chromo inh,JMJD2A Tudor inh,Sfp inh
COc1ccccc1OCCCOc1c(C)cc(C)cc1Br,n,n,n,n,n,n
Cc1ccc(S(=O)(=O)N2C[C@H]3[C@H]4C(=O)N(c5ccccc5)C(=O)[C@H]4C[C@H](OC(=O)NCc4ccccc4)[C@@]3(O)C2)cc1,x,x,n,x,x,x
COc1ccc(CCNC(=O)CNC(=O)c2ccccc2Br)cc1OC,n,n,n,n,n,n
CSc1nc(=S)c2[nH]c(=S)[nH]c2[nH]1,79.4µM,0.631µM,2.67µM,20µM,25.1µM,2.51µM
CC1CN(C(=O)c2cc(Br)c(Br)s2)CC(C)O1 (stereo not drawn),n,n[12.7 µM],n,n,n,x
CCc1n[nH]c(=S)n1/N=C/c1ccc(-c2ccc(Br)cc2)o1,x,x,n,n,n,x
CC1=NN(c2ccccc2)C(=O)/C1=C\c1cc(C)n(C)c1C,u,u,n,n,n,n
COc1ccc(/C=C2\OC(=S)N(C)C2=O)cc1,n,u,n,n,n,u
C/C(CCN1CCc2nc(-c3ccccc3)c(-c3ccccc3)cc2C1)=N\OC[C@@H](O)COCc1ccco1,x,x,x,x,x,n
Cc1ccc(C)c(N=Nc2ccc(O)c3ncccc23)c1,20µM,11µM,n,u,8.9µM,n
Cn1c(-c2ccc(C=O)s2)nc2c3ccccc3c3ccccc3c21,n,u,27µM,n,n,n
C/C(=N\Nc1ccc([N+](=O)[O-])cc1[N+](=O)[O-])c1ccc(-n2nncc2C(C)(C)C)cc1,u,7.1µM,n,u,u,n
CN(C1CCCCC1)S(=O)(=O)c1ccc(SCC(=O)C(C)(C)C)nc1,x,x,n,n,n,x
N#CC1=C(N)N(c2ccccc2)C(c2cccc([N+](=O)[O-])c2)C1(C#N)C#N (stereo not drawn),u,44.7µM,u,n,u,n
COC(=O)c1ccc(Cn2nnc3sc4c(c3c2=O)CCCC4)cc1,n,n,x,n,n,x
Oc1[nH]c2ccccc2c1C1=NCCCC1,50µM,u,n,n,u,n
COc1ccc(S(=O)(=O)N2CCN(Cc3ccccc3)CC2)cc1OC,n,x,n,n,n,n
O=C(Cn1cnc2scc(-c3cccc([N+](=O)[O-])c3)c2c1=O)NCc1ccco1,45µM,n,u,u,22µM,u
CSc1nc(C)c(C(=O)Nc2ccccc2)c(-c2ccco2)c1C#N,n,n,n,n,n,n
CC(C(=O)O)n1c(-c2ccn[nH]2)n[nH]c1=S (stereo not drawn),n,u,15µM,n,n[11.4 µM],u
C=CCn1c(-c2cccn(Cc3cccc(Cl)c3)c2=O)n[nH]c1=S,n,11µM,n,n,20µM,n
CCOc1ccccc1NC(=O)C1CCN(S(=O)(=O)c2cc(Br)cc3c2N(C(C)=O)CC3)CC1,n,n,x,n,n,x
CC(C)CCN1C(=O)C2(OCCCO2)c2cc(Cl)ccc21,n,x,n,n,n,n
O=C(O)[C@@H]1C[C@H](C(=O)O)N1,x,12µM!,x,n,n,n
CSc1sc(-c2n[nH]c(=S)n2C)c2c1C=CCC2,u,x,u,n,u,50µM
SMILES,BAZ2B block,G9a block,PLK1 PBD block,HP1b chromo inh,JMJD2A Tudor inh,Sfp inh
COc1cc(OC)cc(-c2n[nH]c(=S)n2-c2ccc3c(c2)OCO3)c1,n,1.8µM,n,n,20µM,u
CCN(C(=O)CSc1nc2ccccc2n1Cc1ccccc1C#N)c1ccccc1,u,n,x,n,n,x
CCOC(=O)N1CCC(=NNS(=O)(=O)c2cccc([N+](=O)[O-])c2)CC1,n,u,u,n,n,56µM
NC(=S)NNC(=O)Nc1cccc(Cl)c1,n,8.91µM,n,n,u,n
COCC1CCN(Cc2nc(-c3ccc4c(c3)OCO4)no2)C1 (stereo not drawn),n,n,n,n,n,n
O=C(NCC1CCCO1)c1ccc2c(=O)n(-c3ccc(F)cc3)c(=S)[nH]c2c1 (stereo not drawn),n,u,n,n,n,n
O=C(CCCCn1c(=O)[nH]c2ccsc2c1=O)NCc1ccc2c(c1)OCO2,n,n,n,n,n,n
Cc1ccc(C)n1-c1nc(=S)[nH][nH]1,u,1.3µM,24µM,16µM,3.2µM,14µM
O=C(/C=C/c1ccccc1Cl)c1ccc(O)cc1,n,n,n,n,n,n
CN(c1ccccc1)c1nc(N)c([N+](=O)[O-])c(NC2CCCCC2)n1,n,n,n,n,n,n
COc1ccccc1N1C(=O)[C@@H]2[C@H](C1=O)[C@H](C(=O)c1ccc(OC(C)=O)cc1)N1N=CC=C[C@@H]21,n,5µM,u,n,n,n
COc1cc(/C=N/NC(=O)c2nc3ccccn3c2C)cc(OC)c1O,n,15.8µM,n,n,n,n
COC(=O)C1=C(C(=O)OC)[C@@H]2N(C)c3ccc(OC)cc3[C@@]23C[C@@H](C(=O)OC)N(C(=O)c2cc(C)oc2C)C3=N1,x,x,n,u,44.7µM,n
COC(=O)NNC(=S)Nc1ccc(Br)cc1,n,50µM,n,n,n,n
Cc1cc2oc(=O)cc(CN3CCN(Cc4ccccc4)CC3)c2cc1Cl,n,n,n,n,n[11.4 µM],n
CCc1ccc(NC(=O)C(=O)NCCc2csc(-c3ccc(C(F)(F)F)cc3)n2)cc1,n,n,x,n,n,x
O=C(c1cccc(F)c1)N1CCC2(CC1)CN(Cc1ccccc1)C2,x,n[12.7 µM],x,x,x,n
CCc1ccc2ncc3c(-c4ccccc4)nn(-c4ccccc4)c3c2c1,x,n,x,n,n,x
CC(Nc1nc(-c2ccc3c(c2)NC(=O)CO3)cs1)c1ccccc1 (stereo not drawn),u,u,17µM,n,n,n
COC(=O)C(C)Sc1ncnc2c1nnn2-c1ccc(F)cc1 (stereo not drawn),n,n,n,n,n,n
COc1ccccc1C(=O)NNC(=O)c1ccccc1Br,n,n[0.501 µM],n,n,n,n
CCOc1ccc(NC(=O)c2sc3nc(N4CCOCC4)c4c(c3c2N)CC(C)(C)OC4)cc1,n,79µM,n,n,n,n
Cc1ccccc1N(C)S(=O)(=O)c1nnc(NC(=O)c2ccccc2F)s1,14µM!,4µM!,n,n,45µM!,n
CC1=C(C(=O)OC(C)C)C(c2ccc(Cl)cc2)n2c(s/c(=C\c3ccc(OCC(=O)O)cc3)c2=O)=N1 (stereo not drawn),44.7µM,u,n,u,u,n
Cc1cccc(NC(=S)c2nc3ccccc3s2)c1,8.9µM,x,n,28µM,50µM,n
CCCCOC(=O)/C=C\C(=O)NC(N)=O,n,44.7µM,n,n,n,n
CC(C)(C)C(=O)/C(=C/c1ccc(Cl)cc1)n1cncn1,n,n,n,n,n,n
COc1ccc2c(CC(=O)NCc3ccc4c(c3)OCO4)coc2c1,50µM,u,n,n,40µM,n
O=C(NCC(c1cccnc1)N1CCc2ccccc2C1)C(=O)Nc1ccccc1F (stereo not drawn),u,u,x,n,u,x
C[c-]1[c-](C)[c-](C)[c-](C)[c-]1C.[Fe].c1cc2nccc(N3CCCC3)[c-]2c1 (stereo not drawn),40µM,u,u,18µM!,45µM,89µM!
